From the supplement of paper PMC6555819

Columns and labels:
Experiment in all cases: PBM binding z-score (relative to random genomic background probes); higher = stronger binding; sequences stand for … in GC…GCGATTGACAGCGTAGAATGAAGG
[1] = tested on: PPARg:RXRa DBDmut IVT, anti-RXR (DBD mutation: RXRa K156A/R161A, NR concentration 270 nM, RXRa partner concentration 90 nM)
Summary of the method: (§1)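 Custom Agilent 4×180K protein-binding microarrays carried double-stranded probes. Their 34-nt variable regions held direct-repeat seeds, single-nucleotide variants, half-site ablations and random human genomic background sequences. Arrays were incubated 1 h with ligand-free nuclear receptor dimers in PBS pH 7.4, 2% milk, 0.02% Triton X-100, 1 mM DTT, 0.2 mg/mL BSA and 0.4 mg/ml salmon testes DNA. Antibodies against each partner (one per run) detected binding, and scanned fluorescence was regression-normalized. Binding z-scores use random background probes as reference.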

[2] = tested on: PPARg:RXRa IVT, anti-PPARg (NR concentration 270 nM, RXRa partner concentration 90 nM)
Summary of the method: as §1

[3] = tested on: PPARg DBDmut:RXRa IVT, anti-PPARg (DBD mutation: PPARg1 K132A/R137A, NR concentration 270 nM, RXRa partner concentration 90 nM)
Summary of the method: as §1

[4] = tested on: PPARg DBDmut IVT, anti-PPARg (DBD mutation: PPARg1 K132A/R137A, NR concentration 270 nM)
Summary of the method: as §1

[5] = tested on: PPARg homodimer (NR concentration 180 nM)
Summary of the method: as §1

[6] = tested on: PXR:RXRa (NR concentration 270 nM, RXRa partner concentration 90 nM)
Summary of the method: as §1

[7] = tested on: PXR homodimer (NR concentration 270 nM)
Summary of the method: as §1

[8] = tested on: RARa:RXR (NR concentration 270 nM, RXRa partner concentration 90 nM)
Summary of the method: as §1

[9] = tested on: RARa homodimer (NR concentration 270 nM)
Summary of the method: as §1

[10] = tested on: RARb:RXRa (NR concentration 270 nM, RXRa partner concentration 90 nM)
Summary of the method: as §1

In the case of TCATATAGGTAAATGCTAGGTGATAGTCCGATCT, the PBM binding z-score [1] was 4.05, the PBM binding z-score [2] was 2.45 and the PBM binding z-score [3] was 0.855. It also gave a PBM binding z-score [4] of 0.985, a PBM binding z-score [5] of 0.409 and a PBM binding z-score [6] of 0.395. The PBM binding z-score [7] was 0.368, the PBM binding z-score [8] was 0.797 and the PBM binding z-score [9] was 1.3. It also gave a PBM binding z-score [10] of 0.301.

With CAAACTAAGTCAAAGGTCAAAGTCGAGCCAACCA the PBM binding z-score [1] was 3.49, the PBM binding z-score [2] was 6.79 and the PBM binding z-score [3] was 1.69. The PBM binding z-score [4] was 2.86, the PBM binding z-score [5] was 5.3 and the PBM binding z-score [6] was 6.14. For the same sequence, the PBM binding z-score [7] was 2.15, the PBM binding z-score [8] was 7.85 and the PBM binding z-score [9] was 3.31. The PBM binding z-score [10] was 4.95.

Sequence TCTGCTAGGTCAACGATGCTCAGCTAATCTGCTA has a PBM binding z-score [1] of 4, a PBM binding z-score [2] of 3.88 and a PBM binding z-score [3] of 0.146. The PBM binding z-score [4] was -0.121, the PBM binding z-score [5] was -0.00894 and the PBM binding z-score [6] was 0.886. For the same sequence, the PBM binding z-score [7] was -1.03, the PBM binding z-score [8] was 1.69 and the PBM binding z-score [9] was -0.557. For the same sequence, the PBM binding z-score [10] was 3.82.

CCTTACGGGTCACGGACAGGTTATAGCATTTGGA showed a PBM binding z-score [1] of 3.87, a PBM binding z-score [2] of 4.87 and a PBM binding z-score [3] of 1.03. The PBM binding z-score [4] was 2.15, the PBM binding z-score [5] was 5.94 and the PBM binding z-score [6] was 4.82. For the same sequence, the PBM binding z-score [7] was 0.261, the PBM binding z-score [8] was 6.3 and the PBM binding z-score [9] was 2.04. The PBM binding z-score [10] was 4.37.

With TAGCCTAGGTCATTGGGTCAGTATAGTACGCATC the PBM binding z-score [1] was 4.09, the PBM binding z-score [2] was 4.95 and the PBM binding z-score [3] was 0.491. The PBM binding z-score [4] was 0.952, the PBM binding z-score [5] was 3.71 and the PBM binding z-score [6] was 2.99. For the same sequence, the PBM binding z-score [7] was 0.622, the PBM binding z-score [8] was 3.67 and the PBM binding z-score [9] was 0.571. The PBM binding z-score [10] was 4.06.

CAGCCTAGGTCAGGGCCAGTATGGGAGGAACGTT showed a PBM binding z-score [1] of 0.702, a PBM binding z-score [2] of 1.59 and a PBM binding z-score [3] of -1.71. The PBM binding z-score [4] was -1.33, the PBM binding z-score [5] was 0.437 and the PBM binding z-score [6] was 0.196. It also gave a PBM binding z-score [7] of -0.864, a PBM binding z-score [8] of 0.839 and a PBM binding z-score [9] of -0.701. For the same sequence, the PBM binding z-score [10] was 3.43.

For GGAACGAGGGCAAGTTCATAGCAGAGTTTGATGG, the PBM binding z-score [1] was 4.12, the PBM binding z-score [2] was 3.14 and the PBM binding z-score [3] was -0.982. The PBM binding z-score [4] was -0.116, the PBM binding z-score [5] was 0.648 and the PBM binding z-score [6] was 3.66. The PBM binding z-score [7] was 5.88, the PBM binding z-score [8] was 1.72 and the PBM binding z-score [9] was -0.259. For the same sequence, the PBM binding z-score [10] was 3.37.

With CCTACTGGGCCAAAGGTCATTGAATCCAATGCTC the PBM binding z-score [1] was 5.12, the PBM binding z-score [2] was 6.72 and the PBM binding z-score [3] was -0.082. For the same sequence, the PBM binding z-score [4] was 0.0276, the PBM binding z-score [5] was 3.57 and the PBM binding z-score [6] was 5.26. For the same sequence, the PBM binding z-score [7] was 1.68, the PBM binding z-score [8] was 5.79 and the PBM binding z-score [9] was 0.758. It also gave a PBM binding z-score [10] of 4.52.

With GATACAGGGTCACCTAGAGGCCAGAGTATGGAAA the PBM binding z-score [1] was 2.73, the PBM binding z-score [2] was 4.97 and the PBM binding z-score [3] was 2.46. It also gave a PBM binding z-score [4] of 1.14, a PBM binding z-score [5] of 3.21 and a PBM binding z-score [6] of 4.54. The PBM binding z-score [7] was 0.0767, the PBM binding z-score [8] was 6.04 and the PBM binding z-score [9] was 0.306. For the same sequence, the PBM binding z-score [10] was 4.56.

TCGAGTAGGTTAGTCGGGGCATTCATCCAACATA showed a PBM binding z-score [1] of 2.52, a PBM binding z-score [2] of 2.11 and a PBM binding z-score [3] of 0.0178. It also gave a PBM binding z-score [4] of -0.145, a PBM binding z-score [5] of 0.384 and a PBM binding z-score [6] of 0.279. For the same sequence, the PBM binding z-score [7] was 0.0478, the PBM binding z-score [8] was 0.5 and the PBM binding z-score [9] was -0.336. For the same sequence, the PBM binding z-score [10] was 0.665.

CGAACGAGGGCATGAGTTGAAAGCAAATGCCGAT showed a PBM binding z-score [1] of 2.92, a PBM binding z-score [2] of 2.09 and a PBM binding z-score [3] of -0.35. The PBM binding z-score [4] was -0.394, the PBM binding z-score [5] was 0.0525 and the PBM binding z-score [6] was 0.538. It also gave a PBM binding z-score [7] of -0.57, a PBM binding z-score [8] of 0.846 and a PBM binding z-score [9] of -0.757. For the same sequence, the PBM binding z-score [10] was 1.96.

For TCTTGTAGATCAGAGGTTAAGAAAGCCGAAGCCT, the PBM binding z-score [1] was 1.58, the PBM binding z-score [2] was 2.04 and the PBM binding z-score [3] was 0.138. The PBM binding z-score [4] was 0.179, the PBM binding z-score [5] was 0.818 and the PBM binding z-score [6] was 0.951. For the same sequence, the PBM binding z-score [7] was -0.359, the PBM binding z-score [8] was 1.48 and the PBM binding z-score [9] was -0.453. It also gave a PBM binding z-score [10] of 0.915.
